For eight compounds, Potency results are on record in PubChem BioAssay (Tox21).

Test [1] can be described thus: Nuclear factor erythroid 2-related factor 2/antioxidant responsive element (Nrf2/ARE) small molecule agonists: qHTS cell viability counter screen in human keratinocytes (AID 1919968; active = well fitted curve in the direction sought with a large enough effect in the repeat runs; an effect the other way counts as inactive or inconclusive; note: nearly all actives have a fitted effect of over 55% in size). The gist of the method:
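In human HaCaT keratinocytes stably expressing an ARE-driven luciferase, compound exposure lasted 23 h at 37 C under 5% CO2. Viable cells are quantified with a protease-based fluorogenic reagent (CellTiter-Fluor) read 1 h after addition.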
(Quantitative high-throughput screening tests each substance at several concentrations.)

Test [2] is described as follows: Nuclear factor erythroid 2-related factor 2/antioxidant responsive element (Nrf2/ARE) small molecule agonists: luciferase reporter gene qHTS assay in human keratinocytes (AID 1919969). Note: nearly all actives have a fitted effect of over 35% in size. Note: potency is the fitted concentration of half-maximal effect. On the technique in general: In a reporter assay the amount or activity of a reporter protein is the signal.
Test [3] has as its target Gonadotropin-releasing hormone receptor (Homo sapiens) (UniProt P30968). Briefly: Human gonadotropin-releasing hormone receptor (GnRHR) small molecule agonists, calcium flux assay in GnRHR-HEK293 cells (AID 1920063). Note: nearly all actives have a fitted effect of over 35% in size. The gist of the method:
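Intracellular calcium rise is the read-out: engineered human GnRHR HEK293 cells, dye-loaded, are exposed to DMSO-dissolved compounds and fluorescence at Ex/Em 480/540 is tracked for 3 min.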

For test [4], the target named is KiSS-1 receptor (Homo sapiens) (UniProt Q969F8). The experiment in a line: Human kisspeptin (KISS1R) small molecule agonists, calcium flux assay in KISS1R-HEK293 cells (AID 1920064; active = well fitted curve in the direction sought with a large enough effect in the repeat runs; an effect the other way counts as inactive or inconclusive). The gist of the method: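 Concentration-response testing used 15 concentrations in triplicate on human KISS1R-expressing HEK293 cells. Calcium-dependent fluorescence (Ex/Em 480/540) was followed kinetically for 3 min after compound transfer.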
(In general: Calcium assays in cells follow changes in intracellular calcium, usually with a dye or a luminescent sensor.)

A short description of test [5]: G protein-coupled receptor (GPCR) small molecule agonists, calcium flux assay: HEK293 wild type cell line counter screen (AID 1920065). The method, boiled down:
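Fluorescence intensity signals activation. After overnight (18 h) culture and a 1 h calcium dye load at 37 C, compounds are added by pin tool and the plate read at 480/540 nm for 3 min in 1 s steps.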

Test [6] is described as follows: p53 small molecule agonists, cell-based qHTS assay with human liver microsomes: qHTS cell viability counter screen (AID 1963579). Note: nearly all actives have a fitted effect of over 45% in size. Note: potency is the fitted concentration of half-maximal effect. The gist of the method: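 p53RE-bla cells, 4,000/well, dosed 5 hours after plating, with human liver microsomes (0.5 mg/mL final) plus NADPH (0.5 mg/mL final), 16 hours at 37 C. Viability read as CellTiter-Glo luminescence after 30 min at room temperature.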

Test [7] can be described thus: p53 small molecule agonists, cell-based qHTS assay with rat liver microsomes: qHTS cell viability counter screen (AID 1963580). Note: nearly all actives have a fitted effect of over 45% in size. Note: potency is the fitted concentration of half-maximal effect. The method, boiled down:
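Cytotoxicity counter screen: intracellular ATP measured by CellTiter-Glo luminescence in the same wells as the beta-lactamase reporter read, on HCT-116 p53RE-bla cells exposed 16 h at 37 C to compounds with rat liver microsomes and NADPH, each 0.5 mg/mL final.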

Test [8] in a line: p53 small molecule agonists, cell-based qHTS assay: qHTS cell viability counter screen (AID 1963581). Note: nearly all actives have a fitted effect of over 45% in size. The gist of the method: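 Luminescence from CellTiter-Glo, reflecting ATP content, serves as the cytotoxicity measure; it is taken after the 2 h reporter substrate step in HCT-116 p53RE-bla cells dosed for 16 h at 37 C.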
Test [9] deals with Muscarinic acetylcholine receptor M1 (Homo sapiens) (UniProt P11229). The experiment in a line: Cholinergic receptor muscarinic 1 (CHRM1) small molecule agonists, cell-based qHTS assay (AID 1963589). Note: nearly all actives have a fitted effect of over 35% in size. The method, boiled down: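 Fluorescent calcium dye reports M1 activation in stably transfected CHO cells. Compounds, 15 concentrations, added after 1 h dye loading at 37 C; kinetic reading at 1 sec intervals.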

A short description of test [10]: cAMP Responsive Elements (CRE) small molecule agonists, cell-based qHTS assay (AID 1963590). The gist of the method:
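Compound exposure lasted 3 h at 37 C/5% CO2 in CRE-bla HEK 293T cells grown in assay medium with 10% dialyzed FBS and 25 mM HEPES. Reporter signal came from LiveBLAzer B/G FRET substrate, 2 h, room temperature.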

Test [11] is described as follows: cAMP Responsive Elements (CRE) small molecule antagonists, cell-based qHTS assay (AID 1963591; active = well fitted inhibition curve with a large enough effect in the signal ratio in the repeat runs, not every such curve was filed as active; the % refers to the signal ratio). The gist of the method:
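Stimulation used NKH477 at a final 0.25 uM for 3 h in compound-treated CRE-bla HEK293T cells, seeded 18 h beforehand. Reporter activity was measured with LiveBLAzer B/G FRET substrate after 2 h at room temperature.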

The target of test [12] is Beta-2 adrenergic receptor (Homo sapiens) (UniProt P07550). The experiment in a line: Adrenergic beta2 receptor (ADRB2) small molecule antagonists, cell-based qHTS assay (AID 1963592). Note: series mostly up to about 92 µM; nearly all actives have a fitted effect of over 50% in size. The gist of the method:
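Assay format: CHO-ADRB2 cells, 18-20hr seeding at 37C/5% CO2, then compound plus 1nM isoproterenol agonist mix for 0.5hr RT. Homogeneous time-resolved fluorescence cAMP detection after 1hr, expressed as 665/615 nm ratio.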

Test [13] deals with D(2) dopamine receptor (Homo sapiens) (UniProt P14416). The experiment in a line: Dopamine D2 receptor (DRD2) small molecule agonists, cell-based qHTS assay (AID 1963594). Note: nearly all actives have a fitted effect of over 35% in size. The gist of the method:
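HEK293 cells stably expressing human DRD2, pre-treated with PDE inhibitor Ro20-1724 (0.1 mM final) and compound 10 min at room temperature, then stimulated with NKH477 (200nM […]) for 30 min. cAMP read by HTRF (665/620 nm).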

Test [14] shares this target. Briefly: Dopamine D2 receptor (DRD2) small molecule antagonists, cell-based qHTS assay (AID 1963595; active = well fitted inhibition curve with a large enough effect in the signal ratio in the repeat runs, with a control signal flat; the % refers to the signal ratio). The gist of the method:
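Antagonist mode in DRD2-HEK293 cells: after compound addition with 0.1 mM Ro20-1724, cells received quinpirole (12 nM) and NKH477 (200 nM) for 30 min at room temperature; HTRF cAMP read after 1 h detection.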

For test [15], the target named is 5-hydroxytryptamine receptor 2A (Homo sapiens) (UniProt P28223). The experiment in a line: 5-hydroxytryptamine receptor 2A (HTR2A) small molecule antagonists, cell-based qHTS assay (AID 1963586). Note: nearly all actives have a fitted effect of over 45% in size. The gist of the method: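 CHO cells stably expressing human HTR2A were plated for 18 h at 37 C, then loaded with calcium dye for 1 h. Compounds were preincubated 5 min at room temperature before DOI (4 nM solution) was added. Kinetic fluorescence was read for 3 min.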

Test [16] shares this target. The experiment in a line: 5-hydroxytryptamine receptor 2A (HTR2A) small molecule agonists, cell-based qHTS assay (AID 1963587). Note: nearly all actives have a fitted effect of over 30% in size. The method, boiled down:
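CHO cells stably expressing human HTR2A, plated 18 h, loaded with calcium dye 1 h at 37 C. Agonist mode: compounds added and intracellular calcium fluorescence recorded kinetically for 2 min at 1 sec intervals.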

For test [17], the target named is Muscarinic acetylcholine receptor M1 (Homo sapiens) (UniProt P11229). The experiment in a line: Cholinergic receptor muscarinic 1 (CHRM1) small molecule antagonists, cell-based qHTS assay (AID 1963588). Note: nearly all actives have a fitted effect of over 40% in size. The gist of the method:
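Compounds were tested at 15 concentrations in three independent runs. Dye-loaded CHRM1-CHO cells were exposed 5 min at room temperature before stimulation by acetylcholine added at 50nM. Intracellular calcium was read kinetically on FDSS for 3 min.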

Test [18] concerns the target Beta-2 adrenergic receptor (Homo sapiens) (UniProt P07550). The experiment in a line: Adrenergic beta2 receptor (ADRB2) small molecule agonists, cell-based qHTS assay (AID 1963593).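 Note: CHO cells stably overexpressing human ADRB2.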 The method, boiled down:
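CHO cells stably over-expressing ADRB2 were plated overnight at 37C, then dosed with compounds plus a stimulation mix containing 100uM IBMX and 25uM Ro-20-1724 for 0.5hr at room temperature. cAMP was measured by HTRF competition, 1hr.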

SMILES strings stand for the structures. Several values for one entry are separate records, joined by “and”; a condition that tells them apart may be missing. Identical values can stand only once. Results filed as inconclusive are left out. The source holds several records for some structures; these can differ, active in one and inactive in another. Activity calls are given as the source filed them. Unless noted, calls come from the whole dose curve.

Sequence of D(2) dopamine receptor (Homo sapiens) (P14416 whole entry, looked up): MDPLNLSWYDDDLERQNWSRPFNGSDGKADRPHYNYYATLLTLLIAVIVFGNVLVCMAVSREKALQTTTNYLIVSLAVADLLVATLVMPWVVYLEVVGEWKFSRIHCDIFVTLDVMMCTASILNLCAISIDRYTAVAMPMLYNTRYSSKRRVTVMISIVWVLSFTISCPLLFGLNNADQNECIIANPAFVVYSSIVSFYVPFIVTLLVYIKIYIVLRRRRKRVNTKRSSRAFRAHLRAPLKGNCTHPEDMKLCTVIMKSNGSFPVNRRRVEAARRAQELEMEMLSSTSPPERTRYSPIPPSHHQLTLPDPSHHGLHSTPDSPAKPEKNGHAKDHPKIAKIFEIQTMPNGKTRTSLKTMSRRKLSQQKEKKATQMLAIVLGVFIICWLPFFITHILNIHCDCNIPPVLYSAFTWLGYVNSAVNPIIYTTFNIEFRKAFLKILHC
Sequence of Beta-2 adrenergic receptor (Homo sapiens) (P07550 whole entry, looked up): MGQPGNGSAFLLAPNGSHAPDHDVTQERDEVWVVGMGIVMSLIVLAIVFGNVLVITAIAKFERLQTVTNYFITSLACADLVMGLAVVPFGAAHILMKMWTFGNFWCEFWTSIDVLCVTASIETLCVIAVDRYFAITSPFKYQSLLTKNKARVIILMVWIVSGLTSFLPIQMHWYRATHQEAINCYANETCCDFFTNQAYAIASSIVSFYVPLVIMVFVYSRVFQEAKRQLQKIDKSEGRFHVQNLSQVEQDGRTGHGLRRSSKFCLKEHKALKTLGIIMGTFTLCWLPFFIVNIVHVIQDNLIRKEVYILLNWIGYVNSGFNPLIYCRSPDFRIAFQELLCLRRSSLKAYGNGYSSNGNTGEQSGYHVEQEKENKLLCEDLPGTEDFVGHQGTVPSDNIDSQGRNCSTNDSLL
Sequence of Muscarinic acetylcholine receptor M1 (Homo sapiens) (P11229 whole entry, looked up): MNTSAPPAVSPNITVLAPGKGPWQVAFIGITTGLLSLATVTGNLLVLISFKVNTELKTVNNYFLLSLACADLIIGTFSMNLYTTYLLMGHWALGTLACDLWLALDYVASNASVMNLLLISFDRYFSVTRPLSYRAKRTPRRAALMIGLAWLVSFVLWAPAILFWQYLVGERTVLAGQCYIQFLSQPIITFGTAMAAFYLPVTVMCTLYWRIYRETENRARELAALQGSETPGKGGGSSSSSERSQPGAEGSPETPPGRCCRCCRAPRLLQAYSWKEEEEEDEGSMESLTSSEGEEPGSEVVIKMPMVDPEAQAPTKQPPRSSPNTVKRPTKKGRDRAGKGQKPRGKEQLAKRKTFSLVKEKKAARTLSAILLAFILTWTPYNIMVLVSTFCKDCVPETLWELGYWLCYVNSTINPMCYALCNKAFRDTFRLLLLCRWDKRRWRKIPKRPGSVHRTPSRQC
Sequence of KiSS-1 receptor (Homo sapiens) (Q969F8 whole entry, looked up): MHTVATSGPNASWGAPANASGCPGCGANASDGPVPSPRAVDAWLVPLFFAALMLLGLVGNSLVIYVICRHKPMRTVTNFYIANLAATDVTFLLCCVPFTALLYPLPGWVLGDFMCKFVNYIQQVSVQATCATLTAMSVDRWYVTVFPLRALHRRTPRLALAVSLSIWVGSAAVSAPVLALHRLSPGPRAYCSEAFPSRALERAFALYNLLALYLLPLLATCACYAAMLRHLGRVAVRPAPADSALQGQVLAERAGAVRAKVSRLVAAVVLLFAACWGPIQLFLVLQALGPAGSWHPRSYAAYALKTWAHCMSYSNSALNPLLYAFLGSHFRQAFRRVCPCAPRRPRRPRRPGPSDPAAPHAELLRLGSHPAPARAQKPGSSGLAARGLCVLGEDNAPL
Sequence of Gonadotropin-releasing hormone receptor (Homo sapiens) (P30968 whole entry, looked up): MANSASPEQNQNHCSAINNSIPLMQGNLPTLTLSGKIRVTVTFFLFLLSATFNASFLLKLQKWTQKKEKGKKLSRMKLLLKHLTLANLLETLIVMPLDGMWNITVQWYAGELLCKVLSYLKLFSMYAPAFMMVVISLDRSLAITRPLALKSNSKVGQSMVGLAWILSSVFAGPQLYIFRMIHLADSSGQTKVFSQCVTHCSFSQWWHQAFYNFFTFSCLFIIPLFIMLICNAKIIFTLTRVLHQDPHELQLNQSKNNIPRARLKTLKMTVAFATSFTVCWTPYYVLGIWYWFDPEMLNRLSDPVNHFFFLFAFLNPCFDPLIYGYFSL
Sequence of 5-hydroxytryptamine receptor 2A (Homo sapiens) (P28223 whole entry, looked up): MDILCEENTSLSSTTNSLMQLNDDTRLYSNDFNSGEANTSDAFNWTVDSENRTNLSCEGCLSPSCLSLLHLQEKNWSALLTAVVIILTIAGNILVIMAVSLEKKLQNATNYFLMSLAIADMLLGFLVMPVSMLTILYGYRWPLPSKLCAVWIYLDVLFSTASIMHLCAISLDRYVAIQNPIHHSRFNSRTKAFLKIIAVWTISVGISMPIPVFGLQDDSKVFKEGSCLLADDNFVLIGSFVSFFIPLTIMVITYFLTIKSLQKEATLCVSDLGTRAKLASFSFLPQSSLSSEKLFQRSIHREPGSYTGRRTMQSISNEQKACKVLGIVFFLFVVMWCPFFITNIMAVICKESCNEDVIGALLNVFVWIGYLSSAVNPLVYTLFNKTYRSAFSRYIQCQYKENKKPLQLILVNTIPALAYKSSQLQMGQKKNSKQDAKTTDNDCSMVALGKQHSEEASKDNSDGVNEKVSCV

As for `CCCCCC[n+]1ccccc1`, the Potency result in [1], in [3], in test [4], in [5], in test [7] and in test [8] was “inactive” each time. In addition, the Potency result in [9], in test [10], in test [11], in test [12], in [13] and in test [14] was “inactive” each time. Also, the Potency is 69.2 µM (active) and 69 µM (active) and inactive in [2]; 11.6 µM (active) and 9.19 µM (active) and inactive in [6].

As to `Oc1cc(Cl)c(Cl)cc1Cl`, the Potency entry in test [1], in [2], in test [3], in test [4], in test [5] and in test [6] was “inactive” throughout. For the same compound, the Potency result in test [8], in test [15], in test [16], in test [17], in test [9] and in test [11] was “inactive” in each case. Besides, the Potency entry in [12], in test [13] and in test [14] was “inactive” throughout. For the same compound, in test [7], the Potency is 40.5 µM (active) and inactive.

As to `O=Cc1cccc(Oc2ccccc2)c1`, the Potency result in test [1], in test [2], in [3], in [4], in test [5] and in test [6] was “inactive” throughout. The Potency entry in test [7], in test [8], in test [15], in test [16], in test [10] and in test [11] was “inactive” throughout. In addition, the Potency entry in [12], in [18], in [13] and in test [14] was “inactive” in each case.

Turning to `c1ccc2sc(SNC3CCCCC3)nc2c1`, the Potency entry in test [1], in [3], in test [4], in test [5], in [6] and in test [7] was “inactive” throughout. For the same compound, the Potency result in test [8], in [15], in [16], in test [9], in test [10] and in test [11] was “inactive” throughout. The Potency entry in test [12], in [18], in test [13] and in [14] was “inactive” each time. Further, the Potency in test [2] is 53.9 µM (active) and 61.1 µM (active).

As for `Nc1c(Cl)cc([N+](=O)[O-])cc1Cl`, the Potency result in [1], in test [2], in test [3], in test [4], in [5] and in [6] was “inactive” in each case. Besides, the Potency result in test [7], in [8], in test [15], in test [17], in test [9] and in [10] was “inactive” in each case. Moreover, the Potency entry in [12], in [18], in test [13] and in [14] was “inactive” in each case.

`N#Cc1cccnc1`: the Potency result in test [1], in test [2], in [3], in test [4], in test [5] and in test [6] was “inactive” throughout. The Potency result in test [7], in test [8], in test [15], in [16], in test [17] and in test [9] was “inactive” throughout. The Potency result in [10], in test [11], in [12], in test [13] and in [14] was “inactive” throughout.

As for `NN=C(N)N`, the Potency result in test [1], in [2], in test [3], in test [4], in [5] and in [6] was “inactive” in each case. Besides, the Potency result in test [7], in test [8], in [15], in test [16], in test [9] and in test [10] was “inactive” each time. Moreover, the Potency entry in test [11], in test [12], in test [18], in test [13] and in test [14] was “inactive” in each case.

For the compound `Cc1ccc(N)c(C)c1`, the Potency entry in [1], in test [2], in [3], in [4], in [5] and in test [6] was “inactive” throughout. Further, the Potency result in test [7], in test [8], in [15], in test [16], in test [9] and in test [10] was “inactive” in each case. For the same compound, the Potency result in test [11], in test [12], in test [13] and in test [14] was “inactive” throughout.
